Measured values as given in PubChem BioAssay.
Active and inactive are the calls of the source. Rule as the data show it, unless noted: active = inhibition above about 80%; inactive = the rest.

Experiments:
[1] = LFS_MB_P medulloblastoma growth inhibition, cell-based, chromothripsis tumors, cisplatin or BGB combos (AID 1671449); conditions: LFS_MB_P medulloblastoma cells;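 also: cells exposed for 96 hours; 0% = vehicle DMSO and 100% = killing by high DMSO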
[2] = HDN33 neuroblastoma growth inhibition, cell-based, chromothripsis tumors, cisplatin or BGB combos (AID 1671450); conditions: HDN33 neuroblastoma cells, stronger effect = higher value;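 also: cells exposed to compound for four days; 0% = vehicle DMSO and 100% = cell killing by high DMSO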
[3] = ICB984 medulloblastoma cell growth inhibition, synergistic combos for chromothripsis tumors, cisplatin or BGB combos (AID 1671451; call rule not given here;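 also: cells exposed for 96 hours before readout; 0% = vehicle DMSO and 100% = killing by high DMSO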); conditions: ICB984 medulloblastoma cells, drug combinations, stronger effect = higher value
[4] = LFS_MB_1R medulloblastoma cell growth inhibition, synergistic combos for chromothripsis tumors, cisplatin or BGB combos (AID 1671452); conditions: LFS_MB_1R medulloblastoma cells, stronger effect = higher value;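 also: cells exposed for 96 hours before readout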
[5] = HTB85 osteosarcoma cell growth inhibition, synergistic combos for chromothripsis tumors, BGB or cisplatin IC20 combos (AID 1671453); conditions: HTB85 osteosarcoma cells, drug combinations, stronger effect = higher value;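 also: cells exposed for 96 hours before readout; 0% = vehicle DMSO and 100% = high DMSO killing control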
[6] = CRL2098 osteosarcoma cell growth inhibition, synergistic combos for chromothripsis tumors, BGB or cisplatin IC20 combos (AID 1671454); conditions: CRL2098 osteosarcoma cells, drug combinations, stronger effect = higher value;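 also: cells exposed for 96 h before readout; 0% = vehicle DMSO and 100% = killing by high DMSO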
[7] = HD-MB03 medulloblastoma cell growth inhibition, synergistic combos for chromothripsis tumors, BGB or cisplatin IC20 combos (AID 1671455; in the data active = inhibition above about 83%;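 also: 0% = vehicle DMSO and 100% = high DMSO as cytotoxic control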); conditions: HD-MB03 medulloblastoma cells, stronger effect = higher value
[8] = UWB1.289 ovarian carcinoma cell growth inhibition, synergistic combos for chromothripsis tumors, BGB or cisplatin combos (AID 1671456); conditions: UWB1.289 ovarian carcinoma cells, stronger effect = higher value;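 also: cells exposed to compound for four days; 0% = vehicle DMSO and 100% = killing by high DMSO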
[9] = LFS_MB_2R medulloblastoma cell growth inhibition, synergistic combos for chromothripsis tumors, cisplatin combos (AID 1671457); conditions: LFS_MB_2R medulloblastoma cells, stronger effect = higher value;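 also: cells exposed to compound for four days before readout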
[10] = MDA-MB-436 breast carcinoma cell growth inhibition, synergistic combos for chromothripsis tumors, BGB or cisplatin combos (AID 1671458; call rule not given here;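 also: cells exposed for 96 hours; 0% = vehicle DMSO and 100% = killing by high DMSO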); conditions: MDA-MB-436 breast carcinoma growth inhibition, drug combinations, stronger effect = higher value
[11] = UWB1.289_BRCA1 ovarian cancer growth, cell-based, BGB or cisplatin combinations (AID 1671459); conditions: UWB1.289 BRCA1 ovarian carcinoma, drug combinations, stronger effect = higher value
[12] = human astrocyte viability loss, single and combined drugs, cytotoxicity control for chromothriptic childhood tumor combination screen, cell-based, BGB or cisplatin IC20 combos (AID 1671460); conditions: Human astrocytes, drug combinations, stronger effect = higher value;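 also: cells exposed to compounds for 96 hours before viability readout; 0% = vehicle and 100% = killing control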
[13] = growth inhibition of BT084 medulloblastoma cells, cell-based, ICGC_MB145, cisplatin and BGB IC40 combos (AID 1671461); conditions: drug combinations, stronger effect = higher value;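 also: cells exposed to drugs for 96 hours; 0% = vehicle DMSO and 100% = high DMSO full killing control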
[14] = growth inhibition of RCMB18 medulloblastoma cells, cell-based, cisplatin and BGB IC40 combos (AID 1671462); conditions: stronger effect = higher value;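 also: cells exposed to compound for four days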
[15] = growth inhibition of CRL1545 osteosarcoma cells, cell-based, cisplatin and BGB IC20 combos (AID 1671464); conditions: stronger effect = higher value;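 also: cells exposed to compound for 96 hours before readout; 0% = vehicle DMSO and 100% = high DMSO killing control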
[16] = at 0.5 µM, stronger effect = higher value
[17] = measured here: combination with BGB IC20, at 0.005 µM
[18] = measured here: combination with BGB IC40, at 0.005 µM
[19] = measured here: combination with BGB IC40, at 0.05 µM
[20] = measured here: combination with cisplatin, at 0.5 µM, stronger effect = higher value
[21] = measured here: combination with cisplatin, at 5 µM, stronger effect = higher value
[22] = measured here: with BGB IC20 combination, at 0.5 µM
[23] = measured here: with cisplatin IC20 combination, at 0.5 µM
[24] = measured here: 5 uM single agent, at 5 µM
[25] = measured here: combination with cisplatin, at 0.5 µM
[26] = measured here: combination with cisplatin, at 5 µM
[27] = measured here: with BGB IC20, at 0.5 µM
[28] = measured here: with BGB IC20, at 5 µM
[29] = measured here: with cisplatin IC20, at 0.5 µM
[30] = measured here: with cisplatin IC20, at 5 µM

What does the source list for `CC(C)(O)[C@H]1CC[C@@](C)(C2[C@@H](O)C[C@@]3(C)[C@@H]4C[C@H](O)C5C(C)(C)[C@@H](O)CCC56CC46CC[C@]23C)O1` (stereo partly drawn)?
inhibition [1, 16]: -20.9% (inactive); inhibition [1, 17]: -17.4%; inhibition [1, 18]: 78.4%; inhibition [1, 19]: -19.9%; inhibition [1, 20]: -28%; inhibition [1, 21]: -7.56%; inhibition ([2]; BGB combo, at 5 µM): -24.9%; inhibition ([2]; at 0.5 µM): 2.8% (inactive); inhibition ([2]; cisplatin combo, at 5 µM): -13.8%; inhibition [2, 22]: -6.04%; inhibition [2, 23]: 14.5%; inhibition ([2]; single agent, at 5 µM): -12.8%; inhibition ([3]; BGB IC20 combo, at 0.005 µM): -5.6%; inhibition ([3]; BGB IC40 combo, at 0.005 µM): -12.2%; inhibition ([3]; BGB IC40 combo, at 0.05 µM): -16.5%; inhibition ([3]; at 0.5 µM): -16.2% (inactive); inhibition ([3]; cisplatin combo, at 0.05 µM): -22.4%; inhibition ([3]; cisplatin combo, at 0.5 µM): -30.1%; inhibition ([3]; cisplatin combo, at 5 µM): -15.7%; inhibition [3, 24]: -12.4%; inhibition ([4]; at 0.5 µM): -15.4% (inactive); inhibition [4, 19]: -5.25%; inhibition [4, 25]: -36.6%; inhibition [4, 26]: -6.73%; inhibition ([5]; at 0.5 µM): -5.42% (inactive); inhibition [5, 27]: 4.96%; inhibition [5, 28]: -8.72%; inhibition [5, 29]: -17.2%; inhibition [5, 30]: -11.8%; inhibition ([5]; single agent, at 5 µM): 5.09%; inhibition ([6]; at 0.5 µM): -14.8% (inactive); inhibition ([6]; measured here: combination with BGB at IC20, at 0.5 µM): -24.4%; inhibition ([6]; measured here: combination with cisplatin at IC20, at 0.5 µM): -18.8%; inhibition ([7]; at 0.5 µM): -9.5% (inactive); inhibition ([7]; measured here: combo with BGB at IC20, at 0.5 µM): -9.93%; inhibition ([7]; measured here: combo with cisplatin at IC20, at 0.5 µM): -11.4%; inhibition ([8]; at 0.5 µM): 0.78% (inactive); inhibition ([8]; measured here: inhibition with BGB combination, at 0.05 µM): -14.1%; inhibition ([8]; measured here: inhibition with cisplatin combination, at 0.05 µM): -5.37%; inhibition ([9]; at 0.5 µM): -6.35% (inactive); inhibition [9, 25]: -24.6%; inhibition [9, 26]: -28.9%; inhibition ([10]; at 0.5 µM): -12% (inactive); inhibition ([10]; measured here: BGB combination, at 0.5 µM): -4.92%; inhibition ([10]; measured here: BGB combination, at 5 µM): -19.3%; inhibition ([10]; measured here: cisplatin combination, at 0.5 µM): -27.4%; inhibition ([10]; measured here: cisplatin combination, at 5 µM): -20.3%; inhibition ([11]; BGB combination, concentration series, at 5 µM): 9.93%; inhibition ([11]; at 0.5 µM): -4.21% (inactive); inhibition ([11]; cisplatin combination, concentration series, at 5 µM): 7.75%; inhibition ([12]; at 0.5 µM): 0.26% (inactive); inhibition ([12]; measured here: combo with BGB IC20, at 0.5 µM): 10.1%; inhibition ([12]; measured here: combo with cisplatin IC20, at 0.5 µM): -8.09%; inhibition ([13]; at 0.5 µM): -8.31% (inactive); inhibition ([13]; cisplatin combination, at 0.5 µM): -3.58%; inhibition ([13]; cisplatin combination, at 5 µM): -121%; inhibition ([13]; measured here: BGB IC40 combination 0.05 uM, at 0.05 µM): -25.1%; inhibition ([13]; single agent, at 5 µM): -6.41%; inhibition ([14]; at 0.5 µM): -30.6% (inactive); inhibition ([14]; cisplatin combo, at 5 µM): -6.31%; inhibition ([14]; measured here: BGB IC40 combination, at 0.05 µM): -14.5%; inhibition [14, 25]: -79%; inhibition ([14]; single agent, at 5 µM): -0.285%; inhibition ([15]; at 0.5 µM): 8.92% (inactive); inhibition [15, 22]: -5.47%; inhibition [15, 23]: 14.8%; inhibition ([15]; single agent, at 0.05 µM): -11.3%; inhibition ([15]; single agent, at 5 µM): -13%

Which inhibition [1, 16] does the source give for `CC(C)OC(=O)[C@H](C)NP(=O)(OC[C@H]1O[C@@H](n2ccc(=O)[nH]c2=O)C(C)(F)[C@@H]1O)Oc1ccccc1` (stereo partly drawn) here?
Its inhibition is -8.8% (inactive).

What about the inhibition [1, 17] of the same compound?
Its inhibition is -10.9%.

What about the inhibition [1, 18] of the same compound?
The inhibition was -13.1%.

What about the inhibition [1, 19] of the same compound?
The inhibition was 0.698%.

And the inhibition [1, 20]?
Its inhibition is -3.91%.

What about the inhibition [1, 21] of the same compound?
Its inhibition is -25.1%.

What about the inhibition ([2]; BGB combo, at 5 µM) of the same compound?
Its inhibition is -13.9%.

What about the inhibition ([2]; at 0.5 µM) of the same compound?
Its inhibition is -10.3% (inactive).

What about the inhibition ([2]; cisplatin combo, at 5 µM) of the same compound?
Its inhibition is -30.6%.

And the inhibition [2, 22]?
Its inhibition is -4.98%.

What about the inhibition [2, 23] of the same compound?
The inhibition was -21.3%.

And the inhibition ([2]; single agent, at 5 µM)?
Its inhibition is -29.9%.

What about the inhibition ([3]; BGB IC20 combo, at 0.005 µM) of the same compound?
Its inhibition is -1.44%.

And the inhibition ([3]; BGB IC40 combo, at 0.005 µM)?
The inhibition was -42.6%.

And the inhibition ([3]; BGB IC40 combo, at 0.05 µM)?
The inhibition was -35.5%.

What about the inhibition ([3]; at 0.5 µM) of the same compound?
The inhibition was -42.2% (inactive).

And the inhibition ([3]; cisplatin combo, at 0.05 µM)?
The inhibition was -40.8%.

And the inhibition ([3]; cisplatin combo, at 0.5 µM)?
The inhibition was -53.1%.

And the inhibition ([3]; cisplatin combo, at 5 µM)?
The inhibition was -16.6%.

And the inhibition [3, 24]?
The inhibition was -3.56%.

And the inhibition ([4]; at 0.5 µM)?
The inhibition was -22.9% (inactive).

What about the inhibition [4, 19] of the same compound?
Its inhibition is -33.4%.

And the inhibition [4, 25]?
The inhibition was -43%.

What about the inhibition [4, 26] of the same compound?
The inhibition was -63%.

And the inhibition ([5]; at 0.5 µM)?
The inhibition was -9.04% (inactive).

And the inhibition [5, 27]?
The inhibition was -19.6%.

What about the inhibition [5, 28] of the same compound?
The inhibition was 7.36%.

What about the inhibition [5, 29] of the same compound?
Its inhibition is -19.1%.

What about the inhibition [5, 30] of the same compound?
Its inhibition is -2.79%.

What about the inhibition ([5]; single agent, at 5 µM) of the same compound?
The inhibition was 9.61%.
